# Measured values from PubChem BioAssay AID1259370 (Center for Chemical Genomics, University of Michigan, 2018).
# The whole screen tested about 94,000 compounds, of which about 680 (0.72%) were called active. The full list was thinned out, with actives kept by preference. Unmarked numbers belong to inactive results. Rule as the data show it: active = z-score above about 3.2; inactive = the rest.
# Biological target: M-phase inducer phosphatase 2 (Homo sapiens) + Cyclin-dependent kinase 2 (Homo sapiens) + Cyclin-A2 (Homo sapiens) (UniProt P30305+P24941+P20248)
# Experiment: primary biochemical HTRF screen for inhibition of M-phase inducer phosphatase 2 binding to cyclin-dependent kinase 2/cyclin A (AID 1259370)
# Conditions: HTRF CDC25B-CDK2/CyclinA binding, anti-His/anti-Flag; active compounds read high
row,Structure (SMILES),z-score
1,CCOc1cc(-n2cnnn2)c(OCC)cc1N,14.4 (active)
2,Cn1c(=O)n(C)c2cc(CNC3CCCCC3)ccc21,-1.66
3,O=C1CC(c2ccccc2)Sc2nc(-c3ccccc3)nn21 (stereo not given),-0.15
4,O=C(Nc1ccc(O)c(-c2nc3ccccc3s2)c1)C(c1ccccc1)c1ccccc1,-2.45
5,NC(=O)c1c(NC(=O)c2ccc(Br)o2)sc2c1CCCC2,-10.5
6,CCCCn1c2ccccc2c2nc3ccccc3nc21,19.8 (active)
7,CN(Cc1ccccc1)c1oc(-c2ccc(COc3ccccc3)o2)nc1C#N,1.1
8,N#Cc1c(N)nc2c(c1-c1ccco1)CCCC2,19.4 (active)
9,CCN(CC)c1nc2c(s1)C(=O)NCC(C)(C)C2,-0.63
10,COC(=O)c1ccc([C@@H]2Nc3ccc(F)cc3[C@@H]3C=CC[C@@H]32)cc1,-0.78
11,Cn1c(=O)n(CCc2ccccc2)c(=O)c2c3c(sc21)COC(C)(C)C3,-1.21
12,Cc1ccc(N(CC(=O)NC(C(C)C)C(C)C)S(C)(=O)=O)cc1Cl,-1.52
13,CCOC(=O)N1CCC(C(N)=O)CC1,-0.86
14,CCCCn1c(CCNC(=O)C(C)(C)C)nc2ccccc21,0.64
15,Cc1cccn2c(=O)c3cc(C(=O)NCc4cccs4)n(C)c3nc12,-2.17
16,Cc1cccc2c1Oc1nc(-c3ccccc3O)[nH]c(=O)c1C2,-0.22
17,O=c1c(S(=O)(=O)c2ccc(Cl)cc2)c[nH]c2ccc(F)cc12,0.19
18,CC(C)S(=O)(=O)c1cscc1N/C=C(/C#N)C(=O)C1CC1,0.29
19,NC(=O)C1CCN(CC(O)COc2ccc(Cl)c(Cl)c2)CC1 (stereo not given),-0.09
20,C=C1c2cc(OCC)ccc2NC(=O)N1c1ccc(Cl)cc1,-0.12
21,COc1ccc(OC)c(C2C(C#N)=C3N=C(N)c4ccccc4N3C3=C2C(=O)CCC3)c1 (stereo not given),0.51
22,O=C(O)CSc1nc2ccccc2c(=O)n1Cc1ccco1,-1.25
23,O=C(c1cccnc1)N(c1cc2sc(=O)oc2c2ccccc12)S(=O)(=O)c1ccccc1,12.3 (active)

row,Structure (SMILES),z-score
1,Cc1c(C)c2cc3c4c(oc3c(C)c2oc1=O)CCCC4,0.16
2,CCC(C)NC(=O)C1CCN(C(=O)c2sccc2-n2cccc2)CC1 (stereo not given),-1.11
3,CCOC(=O)c1cn(-c2cccc(F)c2)nn1,-1.61
4,CCOc1ccc(OCCSc2nc3ccccc3n2CC(=O)O)cc1,-2.11
5,CN1CSC2=C(C#N)C(c3ccc(Br)cc3)CC(=O)N2C1 (stereo not given),1.4
6,Cc1cc(C)n(CCc2nc3c4ccccc4nc(SCC(=O)NCc4ccco4)n3n2)n1,-1.06
7,Clc1ccc(C=NCc2cccnc2)c(Cl)c1,0.36
8,CN1C(=O)c2ccccc2C(C(=O)Nc2ccc3c(c2)OCO3)C1c1cn(C)c2ccccc12 (stereo not given),-2.4
9,Cc1nc(C)c(C(=O)Nc2nnc(CC(C)C)s2)s1,-0.08
10,O=C1c2cccc3cccc(c23)C(=O)N1c1cccc(O)c1,-0.15
11,Cn1c(=O)n(C)c2cc(S(=O)(=O)Nc3ccc(F)cc3)ccc21,-0.14
12,COc1cccc(CC2C(=O)Nc3ccccc32)c1OC (stereo not given),-0.98
13,Cc1ccc(CSc2nc(-c3ccccc3)c(C#N)c(=O)[nH]2)cc1,-0.77
14,COc1ccc(-c2noc(COc3cc(C)cc(C)c3C)n2)cc1OC,1.44
15,S=C(Nc1cccnc1)N1CCCN(Cc2ccc(Cl)cc2Cl)CC1,12 (active)
16,CSc1nc(N/C=C(\C#N)C(=O)c2cccs2)n2nc(C)cc2n1,-0.94
17,COc1cccc(OCC(O)Cn2c[n+](C)c3cc(C)c(C)cc32)c1 (stereo not given),0.54
18,CCCCN(CC)C(=O)c1nn(C)c2c1COc1ccccc1-2,-1.21
19,COC(=O)c1ccc(N2CSC3=C(C#N)C(c4ccc(Cl)cc4)CC(=O)N3C2)cc1 (stereo not given),7.06 (active)
20,COc1cccc(-c2cn3nc(C)sc3n2)c1,-1.51
21,Cc1cccc(N2CSC3=C(C#N)C(c4ccccc4C)CC(=O)N3C2)c1 (stereo not given),3.61 (active)
22,Cc1ccccc1NC(=O)NCc1ccco1,-0.44
